High-throughput results as filed in PubChem.
In the library only some 3.1% were active in any assay of this set; here they are far more common.
ERAP1 inh: inhibitors of human ERAP1 aminopeptidase; Q9NZ08; recombinant ERAP1, Leu-AMC fluorescence, 60 min; inhibition, % at 10.7 µM; 340,000 tested, 0.15% active; AID 652197;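 active = mean replicate inhibition of at least 30%, or all replicates individually reaching that 30% level; inactive = mean below 30% and not every replicate reaching it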;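 note: 0% = neutral control wells and 100% = L-leucinethiol positive control wells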
Target sequence (Q9NZ08 whole entry, looked up): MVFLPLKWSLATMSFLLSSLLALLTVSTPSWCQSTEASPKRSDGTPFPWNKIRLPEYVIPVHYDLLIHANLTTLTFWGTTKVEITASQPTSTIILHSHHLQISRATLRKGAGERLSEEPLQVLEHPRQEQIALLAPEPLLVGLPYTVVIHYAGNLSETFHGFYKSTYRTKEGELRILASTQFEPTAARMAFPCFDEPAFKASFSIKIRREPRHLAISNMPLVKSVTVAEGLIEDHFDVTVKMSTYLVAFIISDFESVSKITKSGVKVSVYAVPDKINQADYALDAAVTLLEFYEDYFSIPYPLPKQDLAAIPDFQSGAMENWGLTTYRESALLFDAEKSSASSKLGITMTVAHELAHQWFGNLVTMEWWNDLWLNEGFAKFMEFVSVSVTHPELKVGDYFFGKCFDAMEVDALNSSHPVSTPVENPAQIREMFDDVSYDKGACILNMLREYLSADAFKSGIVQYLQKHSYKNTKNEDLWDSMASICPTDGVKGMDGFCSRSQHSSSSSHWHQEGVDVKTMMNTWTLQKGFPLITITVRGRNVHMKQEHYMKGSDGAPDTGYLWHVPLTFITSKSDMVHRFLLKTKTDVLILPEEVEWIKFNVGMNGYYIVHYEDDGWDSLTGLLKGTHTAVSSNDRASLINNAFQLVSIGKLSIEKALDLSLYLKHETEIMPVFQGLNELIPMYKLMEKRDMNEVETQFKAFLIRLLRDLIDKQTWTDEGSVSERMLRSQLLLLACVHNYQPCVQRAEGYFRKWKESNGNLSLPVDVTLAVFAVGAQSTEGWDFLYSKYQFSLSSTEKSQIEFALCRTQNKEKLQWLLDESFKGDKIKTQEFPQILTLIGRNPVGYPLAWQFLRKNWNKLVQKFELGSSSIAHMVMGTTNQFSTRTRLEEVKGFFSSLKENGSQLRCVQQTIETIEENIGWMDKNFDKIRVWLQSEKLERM
FGF22 binding: shifts melting point of recombinant human FGF22 | activity (Tm shift, normalised), % at 9.99 µM | recombinant FGF22 thermal shift, SYPRO orange fluorescence; percent of sucrose octasulfate shift, DMSO zero | 340,000 tested, 1.5% active;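 active = mean Tm shift, scaled 0 neutral to 100 positive control, at about 1.3% or above, every replicate too, limit read from the data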
SIRT5 block: inhibitors of human sirtuin-5 desuccinylase | Q9NXA8 | Purified SirT5, succinyl-peptide AMC, trypsin-coupled fluorescence | inhibition, % at 15 µM | 330,000 tested, 1.1% active; in the data active = inhibition above about 15%
CASP6 VEID inh: blocks human caspase-6 cleavage activity; 350,000 tested, 0.53% active; inhibition, % at 12.5 µM; purified caspase-6, Z-VEID-R110 cleavage fluorescence; AID 686996;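 active = mean inhibition across replicates at least about 35%, with every replicate also reaching that limit, limit read from the data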;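 note: 0% = median of neutral control wells and 100% = no fluorescence left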
Active calls of the source: *; / = no result given.

SMILES	ERAP1 inh	FGF22 binding	SIRT5 block	CASP6 VEID inh
C[C@@H]1CCCCO[C@H](CN(C)C(=O)C2CCCCC2)[C@@H](C)CN([C@@H](C)CO)C(=O)c2cc(NC(=O)CCC(F)(F)F)ccc2O1	-1	-1	5	0
C[C@@H]1CN([C@H](C)CO)C(=O)Cc2cc(NC(=O)NC3CCCCC3)ccc2O[C@@H]1CN(C)S(=O)(=O)c1ccccc1	-2	0	0	1
COC(=O)c1ccc(Cl)cc1NC(=O)/C=C/c1ccc(C)o1	2	44*	2	1
N#C/C(=C/c1cccn1-c1cccc(C(=O)O)c1)c1ccc(F)cc1	2	0	1	70*
COc1ccc(NC2=C(NCCO)C(=O)c3ccccc3C2=O)cc1	-1	0	0	88*
COc1ccc(NC(=O)N(C)C[C@@H]2Oc3ccc(NC(=O)Cn4cnnn4)cc3C(=O)N([C@@H](C)CO)C[C@@H]2C)cc1	-2	0	8	4
CC(C)CC#Cc1ccc2c(c1)O[C@H](CN(C)C(=O)CC1CC1)[C@H](C)CN([C@@H](C)CO)S2(=O)=O	1	0	18*	-2
CCOP(=O)(O)c1cccc(OCCOCCOc2cccc(P(=O)(O)OCC)c2)c1	2	44*	-1	0
CC(=O)c1ccc(NC(=O)C(C)N(C)CC(=O)Nc2ccc(Cl)cc2)cc1 (stereo not given)	3	44*	1	-6
NS(=O)(=O)c1ccc(NC(=O)CSc2ccccc2)cc1	0	0	-1	1
O=C(O)c1ccccc1C(=O)Nc1cc(-c2ccccc2)[nH]n1	4	0	8	4
C[C@H](NC(=O)c1ccccc1Cl)C(=O)NCCc1ccc(S(N)(=O)=O)cc1	-4	0	-6	2
CCC(=O)N1CCc2cc(Br)cc(S(=O)(=O)N(C)c3ccc(OC)cc3OC)c21	-3	43*	5	-4
C[C@@H]1CN([C@@H](C)CO)C(=O)Cc2cc(NS(=O)(=O)c3ccc(F)cc3)ccc2O[C@@H]1CN(C)C(=O)NC1CCCCC1	0	0	19*	2
CNCC(=O)Nc1ccc(Cl)c(C(F)(F)F)c1	2	43*	-1	-1
COc1ccc2c3c(n(C)c2c1)[C@@H](CO)N(C(=O)c1ccc(F)cc1)CC31CN(C)C1	/	0	/	/
C/C(=N\Nc1ccc(Cl)c(C(=O)O)c1)c1cccs1	-17	0	5	4
Cc1ccc(C)c(NC(=O)COC(=O)CCNC(=O)c2ccco2)c1	-8	0	-4	-4
Cc1ccc(NC(=O)CSc2nnc(-c3cc(C)on3)o2)cc1	0	0	-1	2
C[C@@H]1CN([C@H](C)CO)C(=O)Cc2cc(NC(=O)Cc3ccccc3)ccc2O[C@@H]1CN(C)Cc1ccc(C(=O)O)cc1	2	0	-1	2
Oc1ccc(-c2nc3ccccc3s2)cc1	-1	0	-13	1
COc1ccccc1N1CCN(C(=O)Nc2ccc([N+](=O)[O-])cc2)CC1	2	0	1	1
O=C(Nc1ccc(-c2ccccc2)cc1)[C@H]1[C@H](CO)[C@H]2Cn3c(cccc3=O)[C@@H]1N2Cc1cccnc1	-1	0	5	0
Cc1ccc(S(=O)(=O)N2CCN(CC(=O)Nc3ccnn3C3CCCC3)CC2)cc1	-2	0	-6	39*
COCCNC(=O)C(=O)N/N=C(\C)CC(=O)Nc1cccnc1	0	44*	0	0
SMILES	ERAP1 inh	FGF22 binding	SIRT5 block	CASP6 VEID inh
NC1=C(Br)C(=O)c2ncccc2C1=O	10	0	0	100*
O=C(C1CCCCC1)N1C[C@@H](O)[C@H](n2cc(-c3ccc(F)cc3)nn2)C[C@@H]1c1ccccc1	8	0	28*	-3
COc1ccccc1-c1ccc([C@@H]2[C@H]3CN(C(=O)c4ccncc4)CCCCN3[C@H]2CO)cc1	0	0	1	0
C[C@H]1CN([C@@H](C)CO)C(=O)c2cccc(NS(=O)(=O)c3ccc(F)cc3)c2O[C@@H]1CN(C)S(=O)(=O)c1ccccc1	-3	0	-1	/
COc1ccc2c3c(n(C)c2c1)[C@H](CO)N(Cc1cccc(F)c1)CC31CCN(C)CC1	/	0	/	/
COc1ccccc1CN1C[C@@H]2C[C@@H](c3ccc(Cl)cc3)N3CCC[C@@]23C1=O	0	43*	0	-2
COc1ccc(CNS(=O)(=O)CCNC(=O)c2ccc3c(c2)OCO3)cc1	-1	0	-2	2
O=C(NCCN1C(=O)S/C(=C\c2ccccc2Cl)C1=O)C1=COCCO1	1	0	-2	-1
COCCNC(=O)COc1ncnc2scc(-c3ccc(F)cc3)c12	1	43*	-5	-1
CCC(CC)NC(=O)Nc1cccc(C)c1C	-7	43*	-4	-1
C[C@H]1CN([C@@H](C)CO)C(=O)c2cc(C#CCc3ccccc3)cnc2O[C@H]1CN(C)Cc1cccnc1	-2	0	-2	-1
CC(C)CC#Cc1ccc2c(c1)O[C@H](CN(C)C(=O)c1cccc(F)c1)[C@@H](C)CN([C@@H](C)CO)S2(=O)=O	-2	0	18*	1
COc1cc(N2N=C(c3ccccc3)CC2c2ccccc2)c(C=O)cc1C=O (stereo not given)	-5	0	0	3
COc1cc2c(cc1OC)C(c1c(Cl)cccc1Cl)NC(=O)C2 (stereo not given)	-1	0	26*	3
CC(C)CCN1CCC(CN2CCNC(=O)C2=O)CC1	-2	0	1	11
CC(C)C#Cc1cnc2c(c1)C(=O)N([C@@H](C)CO)C[C@H](C)[C@@H](CN(C)Cc1ccc3c(c1)OCO3)O2	1	0	-1	17
O=C(O)c1ccc(NC2=C/C(=N/S(=O)(=O)c3cccs3)c3ccccc3C2=O)cc1	8	0	20*	100*
